# Data from PubChem BioAssay (NCI).
# The panel holds about 79,000 compounds, 15% with a hit somewhere; the sample as a whole holds those more often. A number with no mark means an inactive call. The source made the active and inactive calls. Cut-off read from the data, not from the text of the source: active = growth inhibition above about 70%; inactive = the rest.
# Columns and labels:
# [1] = NCI Yeast Anticancer Drug Screen. Data for the rad50 strain (AID 155);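 note: 0% = growth of vehicle-only cultures of the same strain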; conditions: S. cerevisiae rad50 strain growth inhibition, hits give high values
# Outline: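 Cells are treated with compound, grown, and their growth is then scored against vehicle-only cultures of the same repair-deficient yeast strain.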
# [2] = NCI Yeast Anticancer Drug Screen. Data for the mec2-1 strain (AID 157); conditions: S. cerevisiae mec2-1 strain, hits give high values
# Outline: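 Using mec2-1 yeast: add compound, measure growth, express inhibition versus vehicle-treated cultures.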
# [3] = NCI Yeast Anticancer Drug Screen. Data for the sgs1 mgt1 strain (AID 161);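 note: 0% = growth of cultures given vehicle only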; conditions: S. cerevisiae sgs1 mgt1 strain, hits give high values
# Outline: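 Compounds are added to genetically altered yeast, and growth is compared with cultures given vehicle alone to give percent inhibition.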
# [4] = NCI Yeast Anticancer Drug Screen. Data for the cln2 rad14 strain (AID 165);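 note: 0% = growth equal to vehicle treated cultures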; conditions: S. cerevisiae cln2 rad14 strain, hits give high values
# Outline: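 Yeast strain cln2 rad14, bearing defects in cell cycle control and DNA repair, serves as the test system; values reflect growth inhibition compared with vehicle.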
# [5] = NCI Yeast Anticancer Drug Screen. Data for the bub3 strain (AID 167); conditions: S. cerevisiae bub3 mutant strain, hits give high values
# Outline: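 Part of a panel of yeast mutants defective in DNA damage repair or cell cycle regulation. Each strain is grown with compound, and inhibition is calculated relative to solvent-treated cultures.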
# [6] = NCI Yeast Anticancer Drug Screen. Data for the mlh1 rad18 strain (AID 175); conditions: S. cerevisiae mlh1 rad18 strain growth inhibition, hits give high values
# Outline: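 Steps: expose repair-defective yeast to compound; measure growth; express inhibition against vehicle-treated controls.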
# [7] = at 5.0 µM (retest, dose inferred, filed as 0.5)
# [8] = at 50.0 µM (retest, dose inferred, filed as 5.0)
Structure (SMILES),"growth inhibition [1, 7]","growth inhibition [1, 8]",growth inhibition ([1]; at 50.0 µM),"growth inhibition [2, 7]","growth inhibition [2, 8]",growth inhibition ([2]; at 50.0 µM),"growth inhibition [3, 7]","growth inhibition [3, 8]",growth inhibition ([3]; at 50.0 µM),"growth inhibition [4, 7]","growth inhibition [4, 8]",growth inhibition ([4]; at 50.0 µM),"growth inhibition [5, 7]","growth inhibition [5, 8]",growth inhibition ([5]; at 50.0 µM),"growth inhibition [6, 7]","growth inhibition [6, 8]",growth inhibition ([6]; at 50.0 µM)
O=C(CCc1ccccc1)COC(=O)c1ccc([N+](=O)[O-])cc1,-13%,-14%,-10.4%,-2%,-25%,3.45%,-6%,8%,-3.6%,-26%,-14%,10.9%,-1%,-7%,55%,-15%,-23%,16.4%
COC(=O)CSC(=S)Nc1ccc(Cl)cc1,3%,92% (active),83.5% (active),-6%,96% (active),4.25%,-4%,97% (active),44.3%,-5%,60%,-74.6%,-7%,85% (active),36.5%,7%,98% (active),51.4%
Nc1ccccc1SC(C[N+](=O)[O-])c1ccc2c(c1)OCO2 (configuration not stated),82% (active),99% (active),98.8% (active),72% (active),100% (active),99% (active),69%,99% (active),99% (active),45%,99% (active),97% (active),80% (active),100% (active),98.5% (active),65%,99% (active),99% (active)
COC(=O)C1(Cc2ccc3c(c2)CCC3)Cc2ccc3c(c2C1O)CCC3 (configuration not stated),-2%,94% (active),94.6% (active),-1%,96% (active),94.3% (active),15%,97% (active),89.9% (active),-4%,94% (active),85% (active),-1%,95% (active),93.7% (active),4%,94% (active),85.3% (active)
CN(C)/N=C\C1CC=CCC1 (configuration not stated),-148%,-148%,25.2%,-46%,-51%,5.35%,-58%,-61%,30.9%,-58%,-70%,82.9% (active),-71%,-80%,21.8%,-141%,-120%,38%
CCOC(=O)Sc1nc2ccccc2[nH]1,4%,6%,53.2%,2%,3%,25.2%,4%,0%,62.1%,3%,1%,13.7%,2%,2%,7.45%,0%,7%,29.4%
Cc1ccc(S(=O)(=O)NCCCOS(=O)(=O)c2ccc(C)cc2)cc1,20%,46%,22.8%,16%,33%,0.15%,34%,65%,28.9%,34%,63%,29.9%,37%,66%,29.4%,15%,53%,45.9%
O=C(CSc1cc[o+]cc1)c1cccc([N+](=O)[O-])c1,0%,49%,65.8%,2%,87% (active),81.8% (active),4%,86% (active),68%,-5%,53%,78.5% (active),4%,92% (active),97.1% (active),-3%,85% (active),93.5% (active)
CCCCCCN(CCCCCC)CCCCCC,3%,-4%,28.6%,-2%,-7%,10.8%,0%,-2%,9.75%,-37%,-6%,3.55%,10%,12%,7.8%,-3%,3%,35.8%
CC(C)(C)NC(=S)N/N=C/c1ccccc1O,48%,66%,89% (active),25%,73% (active),88.8% (active),40%,88% (active),92.5% (active),24%,59%,87.2% (active),36%,78% (active),88.2% (active),48%,96% (active),91% (active)
Nc1ncnc2c1cnn2C1CCCCC1,3%,79% (active),30.2%,-2%,46%,58.8%,0%,45%,14.9%,-1%,68%,36.3%,-2%,58%,32.7%,1%,75% (active),71.2% (active)
COc1ccccc1/C=C1\C=Cc2ccccc21,-3%,6%,31.9%,0%,-1%,49.5%,-4%,8%,44.2%,-1%,-14%,26.2%,3%,-1%,78% (active),-3%,7%,70.4% (active)
NC(N)=N/N=C(\c1ccc(F)cc1)c1ccc(C(F)(F)F)cc1,5%,99% (active),72.6% (active),-3%,96% (active),30.2%,-2%,99% (active),80.5% (active),-4%,93% (active),-12.7%,-1%,99% (active),83.7% (active),0%,99% (active),85.8% (active)
O=C1C(Br)CCC1(c1ccccc1)c1ccccc1 (configuration not stated),5%,91% (active),97% (active),6%,93% (active),97.2% (active),4%,97% (active),98% (active),4%,78% (active),78.8% (active),-10%,94% (active),95.7% (active),3%,96% (active),98.2% (active)
C/C(=N\NC(=S)N(C)C)c1cccc(C)n1,76% (active),98% (active),99.2% (active),84% (active),99% (active),99.3% (active),84% (active),99% (active),99.2% (active),89% (active),99% (active),99% (active),70% (active),98% (active),99.3% (active),95% (active),98% (active),99.3% (active)
CCCCN(CCCC)CC(=O)c1ccc2cc(Cl)c3ccccc3c2c1,20%,91% (active),95.3% (active),23%,93% (active),95.5% (active),56%,90% (active),95.8% (active),7%,90% (active),92.7% (active),18%,91% (active),95.3% (active),31%,84% (active),94.7% (active)
CC(C)(C)C1=CC(=CC=C2C=CN(CCO)C=C2)C=C(C(C)(C)C)C1=O,-2%,98% (active),29.1%,0%,28%,35.5%,-3%,51%,24.6%,0%,60%,31.8%,-5%,28%,31.6%,-6%,73% (active),97% (active)
CC1=C(C(=O)NCc2ccccc2)C(c2ccccc2[N+](=O)[O-])C(C(=O)NCc2ccccc2)=C(C)N1,16%,16%,71% (active),9%,9%,84.2% (active),-2%,-2%,81.4% (active),-4%,-4%,62.9%,15%,15%,81.1% (active),4%,4%,77.6% (active)
CSC(=S)NN=C(c1ccccc1)c1ccccc1,9%,97% (active),55.6%,13%,99% (active),39.4%,18%,99% (active),69.8%,7%,91% (active),53.9%,0%,98% (active),86.2% (active),16%,99% (active),81.8% (active)
